# Where “and” joins values, the source holds several entries; their conditions need not be identical. Identical values can stand only once. Screen size: about 16,000 compounds; about 5,800 (36%) were called active. Inconclusive results (about 23%) are left out. Calls come from the whole dose curve; as a rule, active = well fitted curve in the direction sought with a large enough effect; inconclusive = small, poorly fitted or top-dose-only effect, or effect the other way; inactive = no such curve, though single readings can be large or run the other way. Some of the results follow. Where a structure was tested more than once in an assay, its records may differ in their call.
# Target: Cytochrome P450 2C19 (Homo sapiens) (UniProt P33261)
# Test: Cytochrome panel assay with activity outcomes
# Conditions: recombinant CYP, pro-luciferin dealkylation, luminescence, p450-cyp2c19; series mostly up to 57.1 µM
# % is set by controls: 0 for no effect and ±100 for the full control effect.
# Sequence of Cytochrome P450 2C19 (Homo sapiens) (P33261 whole entry, looked up): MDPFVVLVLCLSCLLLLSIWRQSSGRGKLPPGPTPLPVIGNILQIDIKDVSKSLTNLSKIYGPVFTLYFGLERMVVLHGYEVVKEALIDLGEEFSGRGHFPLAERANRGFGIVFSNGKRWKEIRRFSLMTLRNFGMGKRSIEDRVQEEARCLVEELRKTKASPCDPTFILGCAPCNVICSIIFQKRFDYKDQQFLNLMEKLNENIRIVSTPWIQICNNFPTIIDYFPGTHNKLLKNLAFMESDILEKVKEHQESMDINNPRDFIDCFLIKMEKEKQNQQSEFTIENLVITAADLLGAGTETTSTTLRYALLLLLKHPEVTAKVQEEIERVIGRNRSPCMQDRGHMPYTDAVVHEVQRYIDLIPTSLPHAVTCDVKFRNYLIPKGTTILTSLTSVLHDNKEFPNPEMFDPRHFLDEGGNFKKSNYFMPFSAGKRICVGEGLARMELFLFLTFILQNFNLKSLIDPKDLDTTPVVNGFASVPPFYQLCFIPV
Compound,AC50,"activity, negative = inhibition"
COc1ccc(CNc2ccnc(-c3ccc4c(c3)OCO4)n2)c(OC)c1,2.51 µM (active),
Cc1ccc(NC(=S)N2CCN(C(=O)C3CCCO3)CC2)c(C)c1 (centres undefined),inactive,
CS(=O)(=O)Nc1ccc([N+](=O)[O-])cc1Oc1ccccc1,inactive,
O=C(O)CCC(=O)c1ccc(Cl)cc1,,22.7% [at 11.4 µM] (inactive)
CC(=O)c1sc(N)c(C(=O)OC(C)C)c1C,1.58 µM (active),
O=C1c2ccccc2N[C@H](c2cc(Cl)cc(Cl)c2O)N1CCc1ccccn1,3.98 µM (active),
CCN(C(=O)CSc1nc2cc(C(=O)OC)ccc2c(=O)n1Cc1ccco1)c1cccc(C)c1,1.41 µM (active),
O=S(=O)(N/N=C\C=C\c1ccccc1)c1ccc(Br)cc1,2 µM (active),
O=C(c1coc2ccccc2c1=O)N1CCN(c2cccc(C(F)(F)F)c2)CC1,14.1 µM (active),
Cn1cc(-c2nc3cnc(Oc4ccccc4)nc3n(Cc3cccs3)c2=O)c2ccccc21,inactive,
Cc1nc(CN2CCCCC2)c(O)c(=O)[nH]1,,-22.5% [at 11.4 µM] (inactive)
CC(C)(C)[C@@]1(O)CCN2C[C@@H]3c4ccccc4CCc4cccc(c43)[C@@H]2C1,inactive,
COC(=O)N1CCC2(CC1)CN(c1ccccc1)C2,6.31 µM (active),
NC(=S)N/N=C/c1ccccc1OCc1cccc(Cl)c1,2.24 µM (active),
CCC(C)NC(=O)CCS(=O)(=O)c1ccc(Br)s1 (centres undefined),5.01 µM (active),
Cn1c(=O)c2[nH]c(/N=N\N3CCN(CCO)CC3)nc2n(C)c1=O,,7.88% [at 11.4 µM] (inactive)
O=C(COc1ccc(Cl)cc1Cl)N/N=C/CCc1ccccc1,2 µM (active),
O=C(c1ccco1)N1CCC[C@@]2(CCN(C(c3ccccc3)c3ccccc3)C2)C1,inactive,
[N-]=[N+]=Nc1ccc(C(=O)CSC[C@@H](NC(=O)CC[C@@H](N)C(=O)O)C(=O)NCC(=O)O)cc1,inactive,
O=C1NC(c2cccc([N+](=O)[O-])c2)=CCN1c1ccccc1O,6.31 µM (active),
CC(C)=CCC1=C(OCC(=O)O)C(=O)c2ccccc2C1=O,1.26 µM (active),
CC(C)C(NS(=O)(=O)c1cccs1)C(=O)NCCN1CCN(c2ccccc2)CC1 (centres undefined),14.1 µM (active),

Compound,AC50,"activity, negative = inhibition"
[O-][N+](CCO)(CCO)c1ncnc2nc[nH]c12,,41% [at 11.4 µM] (inactive)
O=C(O)c1ccc(Oc2nc3ccccc3s2)cc1,3.98 µM (active),
COc1ccc(CNc2ncncc2-c2ccc(C(=O)N(C)C)cc2)c(OC)c1,15.8 µM (active),
C[C@@H](C(=O)O)c1ccc(-c2ccccc2)c(F)c1,inactive and 631 nM (active),
COC(=O)CSc1ncc(OC)c(OC)n1,inactive,
Cc1noc(C)c1-c1nc(N2CCN(C)CC2)c2ccccc2n1,inactive,
CCCC1c2c(ccc3ccccc23)Oc2ccc3ccccc3c21,0.631 µM (active),
CC(C)OC(=O)/C(=C\C=C\c1ccccc1)NC(=O)c1ccccc1,inactive,
C[C@H](O/N=C1/[C@H]2O[C@@H]2[C@@H](O)[C@H]2[C@H]1CCn1c(=O)n(-c3ccccc3)c(=O)n12)c1cn([C@H](CO)Cc2ccccc2)nn1,,20% [at 11.4 µM] (inactive) and 36.7% [at 11.4 µM] (inactive)
C[N+](C)(C)CCCCCCCCCC[N+](C)(C)C,inactive,
Cc1c(NC(=O)Cn2ccc([N+](=O)[O-])n2)c(=O)n(-c2ccccc2)n1C,inactive,
COC(=O)N1CCC[C@@]2(CCN(C(=O)Nc3cccc(C#N)c3)C2)C1,inactive,
COc1ncc2ncc(=O)n(CCC#N)c2n1,inactive,
C=CCN1CCc2cc(O)c(O)cc2[C@H](c2ccccc2)C1,inactive,
CCOC(=O)N1N=C(c2ccccc2)CC1(O)C(F)(F)F (centres undefined),15.8 µM (active),
Cc1nc(-c2cccnc2)sc1C(=O)Nc1ccc(Cl)cc1,11.2 µM (active),
O=C(COc1ccc2ccccc2c1Br)NNC(=O)Nc1ccccc1,3.55 µM (active),
O=c1c(-c2ccccc2)nc2cnc(N3CCOCC3)nc2n1C1CC1,inactive,
Cc1ccc(OCc2ccc(C(=O)Nc3nccs3)o2)cc1C,2.51 µM (active),
COC(=O)[C@@]1(Cc2ccc(F)cc2)[C@H]2c3cc(C(=O)N4CCCC4)n(CCc4ccc(OC)c(Br)c4)c3C[C@H]2CN1C(=O)c1ccccc1,5.01 µM (active),
Cc1cc(C(=O)N/N=C/c2cccc(OC(=O)c3ccco3)c2)n[nH]1,25.1 µM (active),
CCCn1c(=O)c2[nH]c(-c3ccc(OCC(=O)NCCN)cc3)nc2n(CCC)c1=O,inactive,

Compound,AC50,"activity, negative = inhibition"
CCC/C=C(\CCC)C(NC(=O)Cc1ccccc1)c1ccc(C(=O)OC)cc1 (centres undefined),2.51 µM (active),
Cc1noc(C)c1-c1nc(N2CCOCC2)c2ccccc2n1,inactive,
N[C@@H]1CONC1=O,inactive,
Cc1cccc(C(=O)Nc2nnc(-c3ccc(C(C)(C)C)cc3)s2)c1,inactive,
CC1CCN(CC(=O)Nc2cccc([N+](=O)[O-])c2)CC1,4.47 µM (active),
COn1c(-c2ccccc2)nc2c1CCc1nonc1-2,15.8 µM (active),
COc1ccc(OC)c2[nH]c(=O)c(CCNC(=O)COc3ccccc3)cc12,14.1 µM (active),
S=C(CSc1ccccc1)Nc1cccc2ccccc12,0.794 µM (active),
Cc1ccn2cc(CSc3ccccc3N)nc2c1,2.51 µM (active),
CN(CC(=O)O)Cc1c(O)c(Cl)cc(Cl)c1Cl,,40.6% [at 11.4 µM] (inactive)
O=C(O)c1nc(-c2ccccc2)[nH]c1C(=O)O,3.16 µM (active),
O=C(O)c1nn(-c2ccccc2)nc1-c1nn(-c2ccccc2)nc1C(=O)O,inactive,
CC(C)(C)n1nc(-c2ccc(Cl)cc2)c2c(N)ncnc21,2 µM (active),
COc1cc2nc(N3CCN(C(=O)OCc4ccccc4)[C@H](C(=O)NC(C)(C)C)C3)nc(N)c2cc1OC,inactive,
N[C@@H](C(=O)O)c1ccc(P(=O)(O)O)cc1,15.8 µM (active),
CC(C)CN1CC[C@@]2(CCCN(C(=O)c3csnn3)C2)C1,inactive,
CCCCCOc1ccc(OC(=O)c2ccncc2)cc1,3.16 µM (active),
NC(=O)C(=O)O,inactive,
CCN(CC)CCNC(=O)c1cc(Cl)c(N)cc1OC,inactive,
Cc1cccc(CNc2ncncc2-c2ccccc2Cl)c1,1 µM (active),

# — PubChem BioAssay AID1851 (National Center for Advancing Translational Sciences (NCATS), 2009)
